Experimental findings from ChEMBL document CHEMBL5724796, “Tm Shift (DSF) assay results for EUbOPEN Chemogenomics Library” (2024) are described below.

Values joined by “and” are separate entries in the source; they are usually repeats but may differ in a detail not shown here. Equal values may be shown once.

What all share (conditions): Compound concentration 20.0 uM
The target in experiment [1] is Tyrosine-protein kinase ABL1 (Homo sapiens) (UniProt P00519).
Experiment [2] concerns the target Bromodomain-containing protein 4 (Homo sapiens) (UniProt O60885).
Experiment [3] has as its target Cyclin-dependent kinase 2 (Homo sapiens) (UniProt P24941).
In experiment [4] the target is Casein kinase I isoform delta (Homo sapiens) (UniProt P48730).
Sequence of Casein kinase I isoform delta (Homo sapiens) (P48730 whole entry, looked up, canonical isoform): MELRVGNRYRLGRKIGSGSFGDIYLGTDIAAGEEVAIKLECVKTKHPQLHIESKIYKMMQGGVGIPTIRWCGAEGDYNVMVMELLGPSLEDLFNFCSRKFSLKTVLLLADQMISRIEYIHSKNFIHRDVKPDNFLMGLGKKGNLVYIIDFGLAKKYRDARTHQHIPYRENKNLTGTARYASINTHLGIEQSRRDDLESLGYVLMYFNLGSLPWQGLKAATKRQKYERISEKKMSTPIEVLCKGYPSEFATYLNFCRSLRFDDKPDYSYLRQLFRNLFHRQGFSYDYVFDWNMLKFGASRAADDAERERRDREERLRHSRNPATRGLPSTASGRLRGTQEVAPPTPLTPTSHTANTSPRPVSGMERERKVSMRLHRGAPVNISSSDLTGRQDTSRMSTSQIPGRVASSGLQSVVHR
Experiment [5] has as its target Glycogen synthase kinase-3 beta (Homo sapiens) (UniProt P49841).
Experiment [6] has as its target Mitogen-activated protein kinase 1 (Homo sapiens) (UniProt P28482).
For experiment [7], the target named is T1, Aurora kinase A (Homo sapiens) (UniProt O14965).
T1 sequence (whole entry): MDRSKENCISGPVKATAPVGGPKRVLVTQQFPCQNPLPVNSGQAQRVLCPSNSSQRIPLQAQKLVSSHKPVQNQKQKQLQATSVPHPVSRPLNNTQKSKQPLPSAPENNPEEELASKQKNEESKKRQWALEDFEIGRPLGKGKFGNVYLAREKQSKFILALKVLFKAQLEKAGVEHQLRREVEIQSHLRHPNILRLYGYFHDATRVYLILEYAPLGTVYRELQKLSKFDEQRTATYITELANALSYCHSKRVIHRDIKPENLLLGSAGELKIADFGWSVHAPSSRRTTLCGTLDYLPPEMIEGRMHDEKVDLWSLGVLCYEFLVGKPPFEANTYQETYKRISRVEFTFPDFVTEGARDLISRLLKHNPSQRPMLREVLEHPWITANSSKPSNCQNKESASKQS

The target in experiment [8] is T2, Transcription intermediary factor 1-alpha (Homo sapiens) (UniProt O15164).
T2 sequence (whole entry): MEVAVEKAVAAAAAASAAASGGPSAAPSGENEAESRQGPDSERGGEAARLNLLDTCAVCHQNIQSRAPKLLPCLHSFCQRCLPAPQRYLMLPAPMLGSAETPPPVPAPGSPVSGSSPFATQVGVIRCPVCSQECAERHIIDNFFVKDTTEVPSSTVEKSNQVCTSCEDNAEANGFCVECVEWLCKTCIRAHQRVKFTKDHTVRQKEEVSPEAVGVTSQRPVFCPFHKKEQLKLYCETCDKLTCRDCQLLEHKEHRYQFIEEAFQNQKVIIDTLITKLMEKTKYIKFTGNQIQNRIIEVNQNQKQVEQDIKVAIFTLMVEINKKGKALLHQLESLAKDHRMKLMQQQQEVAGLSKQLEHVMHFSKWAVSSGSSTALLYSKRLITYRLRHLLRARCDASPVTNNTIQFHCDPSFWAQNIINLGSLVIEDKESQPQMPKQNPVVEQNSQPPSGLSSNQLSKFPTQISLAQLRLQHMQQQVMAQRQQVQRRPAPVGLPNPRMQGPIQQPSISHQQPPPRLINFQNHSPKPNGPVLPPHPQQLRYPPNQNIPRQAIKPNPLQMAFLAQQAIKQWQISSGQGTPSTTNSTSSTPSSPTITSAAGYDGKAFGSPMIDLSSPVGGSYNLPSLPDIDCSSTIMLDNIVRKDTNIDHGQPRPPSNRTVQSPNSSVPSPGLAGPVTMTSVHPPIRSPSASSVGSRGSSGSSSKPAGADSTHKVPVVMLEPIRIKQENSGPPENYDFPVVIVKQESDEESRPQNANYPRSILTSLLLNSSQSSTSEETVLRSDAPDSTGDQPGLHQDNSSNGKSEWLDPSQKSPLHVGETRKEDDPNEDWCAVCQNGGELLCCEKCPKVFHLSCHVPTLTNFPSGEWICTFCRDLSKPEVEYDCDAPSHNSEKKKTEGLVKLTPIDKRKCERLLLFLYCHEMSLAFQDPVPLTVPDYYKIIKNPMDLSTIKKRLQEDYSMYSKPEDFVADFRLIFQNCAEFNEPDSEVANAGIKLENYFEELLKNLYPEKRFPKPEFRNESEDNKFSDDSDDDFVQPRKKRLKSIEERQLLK

Sequence of Glycogen synthase kinase-3 beta (Homo sapiens) (P49841 whole entry, looked up): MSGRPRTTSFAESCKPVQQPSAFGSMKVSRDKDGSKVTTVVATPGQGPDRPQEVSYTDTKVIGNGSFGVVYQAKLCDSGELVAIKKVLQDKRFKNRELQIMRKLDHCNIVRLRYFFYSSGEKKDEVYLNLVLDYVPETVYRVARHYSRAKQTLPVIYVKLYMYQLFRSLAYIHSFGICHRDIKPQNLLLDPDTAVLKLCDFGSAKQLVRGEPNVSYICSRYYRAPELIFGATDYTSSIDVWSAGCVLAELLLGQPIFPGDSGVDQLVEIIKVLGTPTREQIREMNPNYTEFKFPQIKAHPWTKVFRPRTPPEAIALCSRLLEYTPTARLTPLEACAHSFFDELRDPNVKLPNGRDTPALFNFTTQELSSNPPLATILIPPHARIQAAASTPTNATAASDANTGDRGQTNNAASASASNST
Sequence of Mitogen-activated protein kinase 1 (Homo sapiens) (P28482 whole entry): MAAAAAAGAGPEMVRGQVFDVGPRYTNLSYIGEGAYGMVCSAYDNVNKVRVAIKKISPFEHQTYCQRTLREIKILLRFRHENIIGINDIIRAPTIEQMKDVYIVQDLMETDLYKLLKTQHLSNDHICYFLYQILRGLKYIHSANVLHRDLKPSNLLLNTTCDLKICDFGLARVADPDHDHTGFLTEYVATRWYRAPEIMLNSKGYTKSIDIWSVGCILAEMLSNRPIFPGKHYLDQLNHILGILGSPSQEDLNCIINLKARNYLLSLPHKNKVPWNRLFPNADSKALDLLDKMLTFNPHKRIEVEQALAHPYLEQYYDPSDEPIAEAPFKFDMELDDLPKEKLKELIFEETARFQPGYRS
Sequence of Tyrosine-protein kinase ABL1 (Homo sapiens) (P00519 whole entry): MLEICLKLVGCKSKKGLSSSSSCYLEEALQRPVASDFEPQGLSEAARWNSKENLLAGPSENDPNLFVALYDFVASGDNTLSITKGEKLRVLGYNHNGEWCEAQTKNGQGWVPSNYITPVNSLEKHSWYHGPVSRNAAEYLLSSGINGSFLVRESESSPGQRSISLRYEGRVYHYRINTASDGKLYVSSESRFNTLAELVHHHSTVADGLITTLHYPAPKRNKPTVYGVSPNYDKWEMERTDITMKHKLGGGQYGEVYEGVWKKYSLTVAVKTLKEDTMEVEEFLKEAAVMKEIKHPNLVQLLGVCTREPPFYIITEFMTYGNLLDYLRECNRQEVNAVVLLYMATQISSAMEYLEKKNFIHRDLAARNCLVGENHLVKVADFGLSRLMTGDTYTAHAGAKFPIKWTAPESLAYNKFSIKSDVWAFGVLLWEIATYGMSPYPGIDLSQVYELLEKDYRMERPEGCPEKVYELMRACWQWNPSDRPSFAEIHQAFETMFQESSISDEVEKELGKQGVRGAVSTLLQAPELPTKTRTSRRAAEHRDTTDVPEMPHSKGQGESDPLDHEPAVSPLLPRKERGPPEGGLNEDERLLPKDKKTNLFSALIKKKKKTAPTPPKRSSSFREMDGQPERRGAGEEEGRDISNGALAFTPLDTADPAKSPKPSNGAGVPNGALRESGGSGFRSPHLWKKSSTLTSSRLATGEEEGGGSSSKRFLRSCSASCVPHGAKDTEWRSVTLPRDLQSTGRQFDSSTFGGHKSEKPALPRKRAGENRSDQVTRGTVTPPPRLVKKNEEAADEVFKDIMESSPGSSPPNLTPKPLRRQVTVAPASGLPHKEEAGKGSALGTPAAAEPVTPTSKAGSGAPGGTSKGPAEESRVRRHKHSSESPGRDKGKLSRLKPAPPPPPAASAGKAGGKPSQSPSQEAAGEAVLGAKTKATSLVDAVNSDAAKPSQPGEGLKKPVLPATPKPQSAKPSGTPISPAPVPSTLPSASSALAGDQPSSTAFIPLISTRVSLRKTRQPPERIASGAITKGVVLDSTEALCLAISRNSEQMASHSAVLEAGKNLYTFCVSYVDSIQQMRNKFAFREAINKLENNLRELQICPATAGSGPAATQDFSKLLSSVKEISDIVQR

One may read the ΔTm as the change in melting temperature against a reference sample. For `CCS(=O)(=O)N1CCC([C@@H](C)n2c(C)c(C(=O)NCc3c(OC)cc(C)[nH]c3=O)c3ccccc32)CC1`, the ΔTm was 0.06 °C in experiment [1]; -2.35 °C in experiment [2]; 0.2 °C in experiment [3]; 0.01 °C in experiment [4]; -0.39 °C in experiment [5]; -0.34 °C in experiment [6]. The ΔTm was -0.26 °C in experiment [7] and -1 °C in experiment [8].
`O=C1Cc2cc(C(=O)N[C@@H]3C[C@H]4CC[C@@H](C3)N4S(=O)(=O)CC3CCN(CCCC(F)(F)F)CC3)c(Cl)cc2N1`: the ΔTm in experiment [1] was -0.02 °C; in experiment [2], -1.65 °C; in experiment [3] it was 0.34 °C; in experiment [4], 0.08 °C; in experiment [5] it was -1.14 °C; in experiment [6] it was -0.31 °C. Besides, the ΔTm was -0.32 °C in experiment [7] and -1.38 °C in experiment [8].
On to `O=C(N1CCCC[C@@H]1Cc1ccccc1)n1cc(-c2ccc(-c3ccccc3)cc2)nn1`, for which the ΔTm in experiment [1] is 0.24 °C; in experiment [2], -2.3 °C; in experiment [3] it was 0.21 °C; in experiment [4], -1.21 °C; in experiment [5], -0.59 °C; in experiment [6] it was -0.45 °C. The ΔTm in experiment [7] was -2.78 °C; in experiment [8] it was 2.73 °C.
Turning to `CC(=O)Nc1ccc(OC[C@](C)(O)C(=O)Nc2ccc([N+](=O)[O-])c(C(F)(F)F)c2)cc1`, the ΔTm in experiment [1] is 0.78 °C; in experiment [2] it was -0.77 °C; in experiment [3], 0.35 °C; in experiment [4], 0.23 °C; in experiment [5], 0.71 °C; in experiment [6] it was -0.26 °C. Besides, the ΔTm in experiment [7] is -0.03 °C; in experiment [8], 0.02 °C.
With `Cc1sc2c(c1C)C(c1ccc(Cl)cc1)=N[C@@H](CC(=O)OC(C)(C)C)c1nnc(C)n1-2`, the ΔTm is 0.27 °C in experiment [1]; 0 °C in experiment [3]; 0.21 °C in experiment [4]; -0.11 °C in experiment [5]; -0.24 °C in experiment [6]; -0.4 °C in experiment [7]. The ΔTm in experiment [8] was -1.48 °C.
Take `N[C@H]1CC[C@H](N[C@@H]2C[C@H]2c2ccccc2)CC1`: the ΔTm in experiment [1] is 0.04 °C; in experiment [2] it was -1.89 °C; in experiment [3], 0.04 °C; in experiment [4], -0.14 °C; in experiment [5], -0.74 °C; in experiment [6], 0 °C. For the same molecule, the results for the ΔTm in experiment [7] and in experiment [8] were -1.42 °C and 0.93 °C, respectively.
As for `CCO/N=C1\c2ccccc2-c2nc(C#N)c(C#N)nc21`, the ΔTm was 0.39 °C and 0.29 °C in experiment [1]; -1.18 °C and -1.1 °C in experiment [2]; 0.59 °C and 0.08 °C in experiment [3]; -1.52 °C and -1.06 °C in experiment [4]; 0.4 °C and -0.71 °C in experiment [5]; -0.11 °C and -0.98 °C in experiment [6]. For the same molecule, the ΔTm in experiment [7] is -2.42 °C and -1.91 °C; in experiment [8], 0.92 °C and 0.33 °C.
On to `CC(C)n1nc(-c2cc3cc(O)ccc3[nH]2)c2c(N)ncnc21`, for which the ΔTm in experiment [2] was determined as 2.33 °C; in experiment [3], 2.02 °C; in experiment [4], 5.15 °C; in experiment [5] (Protein concentration 2.0 uM), 2 °C; in experiment [6], 0.14 °C; in experiment [7], 3.86 °C. Moreover, in experiment [8], the ΔTm was -0.37 °C.
On to `CN(C)NC(=O)CCC(=O)O`, for which the ΔTm was 0.19 °C in experiment [1]; -2.43 °C in experiment [2]; -0.11 °C in experiment [3]; -0.1 °C in experiment [4]; -0.76 °C in experiment [5]; 0.1 °C in experiment [6]. Moreover, the values for the ΔTm in experiment [7] and in experiment [8] were -2.27 °C and -0.24 °C, respectively.
Turning to `C=Cc1cc(C(=O)Nc2ccc(C(=N)N)cc2)c(-c2ccc(C(=O)NCC3CC3)nc2C(=O)O)cc1OC`, the ΔTm was 0.26 °C in experiment [1]; -1.29 °C in experiment [2]; 0.57 °C in experiment [3]; 0.02 °C in experiment [4]; -0.41 °C in experiment [5]; 0.21 °C in experiment [6]. Besides, the values for the ΔTm in experiment [7] and in experiment [8] were -1.17 °C and 0.42 °C, respectively.
Take `CN(Cc1cccc(-c2ccncc2)c1)C(=O)Oc1ccc(-c2ccc(C(N)=O)cc2)cc1`: the ΔTm in experiment [1] was 0.52 °C; in experiment [2] it was 0.54 °C; in experiment [3], 0.45 °C; in experiment [4], -0.05 °C; in experiment [5], 0.86 °C; in experiment [6], 0.04 °C. Also, the ΔTm in experiment [7] was -1.82 °C; in experiment [8], 0.18 °C.
